# Potency and affinity values are given separately. Values without a mark were called inactive. How the calls were made is not given here.
# Test: PhoP-promoter GFP reporter inhibition, GFP fluorescence, round 4, purified and synthesized compounds, late-stage follow-up (AID 449743)
# Details: Salmonella Typhi PhoP-promoter GFP reporter, 4 h; series mostly up to 150 µM; inhibition: at the top concentration
row,Structure (SMILES),inhibition [%]
1,Cc1ccccc1NC(=O)N1CCCN(Cc2ccccc2F)C1,-17.2
2,O=C(Nc1ccc(Cl)cc1)N1CCCN(Cc2cccc(Br)c2)C1,-6.15
3,FC(F)(F)c1ccc(NC(=S)NCc2ccc(Cl)cc2)cc1,-0.02
4,S=C(NCc1ccc(Cl)cc1)Nc1ccccc1Br,15.5
5,S=C(NCc1ccc(Cl)cc1)Nc1ccncn1,14.1
6,O=C(Nc1ccc(Cl)cc1)N1CCCN(Cc2cccc(F)c2)C1,36.1
7,O=C(NC1CCCCC1)N1CCCN(Cc2ccccc2F)C1,-9.24
8,S=C(NCc1ccc(Cl)cc1)Nc1cccc(Br)c1,-18.7
9,FC(F)(F)c1ccccc1NC(=S)NCc1ccc(Cl)cc1,-17.6
10,S=C(NCc1ccc(Cl)cc1)NC1CCOCC1,-4.47
11,O=C(Nc1ccc(Cl)cc1)N1CCN(Cc2ccccc2F)C1,14.8
12,S=C(NCc1ccc(Cl)cc1)NN1CCOCC1,13.6
13,S=C(NCc1ccc(Cl)cc1)Nc1ccccc1I,13.1
14,S=C(NCc1ccccc1)NCc1ccc(Cl)cc1,-12.6
15,N#Cc1ccc(CN2CCCN(C(=O)Nc3ccc(Cl)cc3)C2)cc1,-9.53
16,S=C(NCc1ccc(Cl)cc1)NC1CCCCC1,21.1
17,S=C(NCc1ccc(Cl)cc1)Nc1ccc(I)cc1,13.2
18,S=C(NCc1ccc(Cl)cc1)Nc1ccccn1,18.8
19,CN1CCN(C(=S)NCc2ccc(Cl)cc2)CC1,18.2
